Screening data: PubChem, several laboratories
TNF death inh: blocks TNF-alpha induced death of Jurkat FADD-/- cells; Jurkat FADD-/- TNF necroptosis rescue, ATP luminescence, 24 h; 0 = TNF only, 100 = no-TNF cells; activation (protection from cell death), % at 10 µM; 0.068% of 220,000 active;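 active means activation, meaning protection from cell death, of at least 50% relative to plate controls; inactive means activation below 50%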;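 further: necroptosis triggered by 40 ng/mL TNF-alpha added together with compound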
HSV replic up: increases HSV replication in cells; HSV replication augmentation in cells, fold increase; maximum fold increase; 0.005% of 220,000 active; AID 1956; in the data active means maximum fold increase above about 1.5; tested in PC3 cells
zVAD death inh: L929 zVAD cell death inhibition; viability rescue, % at 10 µM; L929 zVAD necroptosis rescue, ATP luminescence, 24 h; with zVAD 60 µM; 0.38% of 220,000 active; AID 1377;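 active means activation, scaled between plate controls, above about 75%, limit read from the data; inactive means activation under that limit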
Wee1 stabilizer: human Wee1 degradation inhibition, primary screen; reporter increase, % at 5 µM; AID 1321; 1.2% of 220,000 active; HeLa Luc-Wee1K328M stability, luciferase luminescence; 100% = proteasome inhibitor MG132 effect; P30291;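 active means activation above the mean of all tested compounds plus 3 SD, set per screening run, cut at about 8.8% in these data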;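 further: cells exposed to compound for 20 h before luminescence read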
Target sequence (P30291 whole entry K328M): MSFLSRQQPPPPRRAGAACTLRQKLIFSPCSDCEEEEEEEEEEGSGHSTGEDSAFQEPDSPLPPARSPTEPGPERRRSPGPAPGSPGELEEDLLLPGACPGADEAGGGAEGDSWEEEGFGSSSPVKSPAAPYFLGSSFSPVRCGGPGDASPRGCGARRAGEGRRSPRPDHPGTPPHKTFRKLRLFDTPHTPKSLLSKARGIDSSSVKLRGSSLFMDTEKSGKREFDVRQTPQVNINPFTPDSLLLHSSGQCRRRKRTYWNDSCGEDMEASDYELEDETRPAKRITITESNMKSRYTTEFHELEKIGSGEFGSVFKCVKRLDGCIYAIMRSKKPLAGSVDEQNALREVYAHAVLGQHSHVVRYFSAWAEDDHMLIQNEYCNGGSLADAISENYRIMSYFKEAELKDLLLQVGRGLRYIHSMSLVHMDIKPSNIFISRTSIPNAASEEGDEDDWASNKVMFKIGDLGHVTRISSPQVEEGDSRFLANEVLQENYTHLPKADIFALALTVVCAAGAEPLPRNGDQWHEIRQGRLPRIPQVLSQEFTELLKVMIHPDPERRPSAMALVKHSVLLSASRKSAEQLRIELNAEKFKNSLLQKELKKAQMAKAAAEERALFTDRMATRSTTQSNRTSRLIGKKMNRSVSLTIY
V-ATPase pHluor: yeast V-ATPase proton transport regulation by pHLuorin; 0.37% of 350,000 active; S. cerevisiae, pHLuorin cytosolic pH fluorescence; response, % at 10 µM; in the data active means response mostly above about 7.3%, no sharp cut-off; inactive means mostly below about 5.4%; further: actives read high
V-ATPase pH SP: yeast V-ATPase proton transport regulation; shares compounds with V-ATPase pHluor; 2% of 980 active; response, % at 10 µM; S. cerevisiae pHLuorin cytosolic pH; in the data active means response above about 24%
Large screens that a line does not name were inactive (follow-up assays come after a bar, where shown). Sampled rows, rich in hits. Any-hit rate of the full collection: about 1.4%.

Cc1ccc(NC(=O)COC(=O)c2ccc3ncsc3c2)c(C)c1	none (no result: TNF death inh, HSV replic up, zVAD death inh, Wee1 stabilizer)
O=C(CNC(=O)c1ccccc1F)Nc1ccccc1C(F)(F)F	none
Cc1ccc(S(=O)(=O)NCCC(=O)N2CCN(S(=O)(=O)c3cccc(F)c3)CC2)cc1C	V-ATPase pHluor 9.1 (no result: TNF death inh, HSV replic up, zVAD death inh, Wee1 stabilizer) | V-ATPase pH SP inactive
COCCn1c(SCC(=O)NNC(=O)c2ccccc2)nc2ccccc2c1=O	V-ATPase pHluor 11 | V-ATPase pH SP inactive
COC(=O)c1[nH]c2c(c1C)C(=O)CC(c1ccc(OC)c(OC)c1)C2 (stereo not drawn)	none (no result: TNF death inh, HSV replic up, zVAD death inh, Wee1 stabilizer)
CN(C(=O)c1cccc(NC(=O)Cc2ccc(NC(=O)C3CCN(C(=O)CCc4ccccc4)CC3)cc2)c1)C1CCCCC1	V-ATPase pHluor 7.7 (no result: TNF death inh, HSV replic up, zVAD death inh, Wee1 stabilizer) | V-ATPase pH SP inactive
COC(=O)c1ccc(-n2c(C)cc(C(=O)CSc3cccc[n+]3[O-])c2C)cc1	V-ATPase pHluor 12 | V-ATPase pH SP inactive
Cc1ccc(Cc2cnc(NC(=O)c3cccs3)s2)cc1	none
Cc1nnsc1C(=O)N1CCC(C(=O)c2ccccc2)CC1	none
Cc1cccc(-c2nsc(SCC(=O)NCc3ccco3)n2)c1	none
COCCn1c(SCC(=O)NCCCN2CCCC2=O)nc2ccccc2c1=O	none (no result: TNF death inh, HSV replic up, zVAD death inh, Wee1 stabilizer)
Cc1ccc(C(=O)C2CCOC(C)(C)C2)cc1 (stereo not drawn)	V-ATPase pHluor 12 | V-ATPase pH SP inactive
C=CCc1ccc(OCCOCCOc2ccc(C)cc2[N+](=O)[O-])c(OC)c1	none
Cc1csc2c(SCC(=O)NNC(=O)C(Cl)Cl)ncnc12	V-ATPase pHluor 12 | V-ATPase pH SP inactive
CC(=O)c1cc(F)ccc1OCC(=O)N1CCCc2ccccc21	none (no result: TNF death inh, HSV replic up, zVAD death inh, Wee1 stabilizer)
Cc1cc([N+](=O)[O-])nn1CCCC(=O)Nc1ccc(Cl)cc1Cl	none
COc1ccc(/C=C/C(=O)Nc2cc(C)nn2-c2nc3ccccc3[nH]2)cc1	V-ATPase pHluor 16 | V-ATPase pH SP inactive
CCN1CCN(c2ccc(S(=O)(=O)N3CCCCC3)cc2NC(=O)CC(C)c2ccccc2)CC1 (stereo not drawn)	none (no result: TNF death inh, HSV replic up, zVAD death inh, Wee1 stabilizer)
CC1CCN(C(=O)Cn2cnc3c(cnn3C(C)(C)C)c2=O)CC1	V-ATPase pHluor 11 | V-ATPase pH SP inactive
CCOC(=O)COc1ccc2c(C#N)c3ccccn3c2c1	V-ATPase pHluor 9.6 | V-ATPase pH SP inactive
CN1CCN(S(=O)(=O)c2cccc(C#N)c2)C(c2ccccc2)C1 (stereo not drawn)	V-ATPase pHluor 12 (no result: TNF death inh, HSV replic up, zVAD death inh, Wee1 stabilizer) | V-ATPase pH SP inactive
c1ccc(CSCc2cn3ccccc3n2)cc1	none
CC(C)(C)CC(=O)Nc1ccccc1N1CCN(c2ccc(F)cc2)CC1	none (no result: TNF death inh, HSV replic up, zVAD death inh, Wee1 stabilizer)
C=CCNc1nc(Cl)ncc1F	none
CN1CCN(C(=O)CN(CCc2ccccc2)S(C)(=O)=O)CC1	V-ATPase pHluor 11 | V-ATPase pH SP inactive
C=CCc1ccc(OCCOCCN(C)C)c(OC)c1	V-ATPase pHluor 12 | V-ATPase pH SP inactive
Cc1ccc(/C=C2\S/C(=N/S(=O)(=O)c3cccs3)NC2=O)cc1	V-ATPase pHluor 21 | V-ATPase pH SP inactive
COc1cc(OC)c(OC)cc1/C=N/n1c(C)nc2ccccc2c1=O	V-ATPase pHluor 14 (no result: TNF death inh, HSV replic up, zVAD death inh, Wee1 stabilizer) | V-ATPase pH SP inactive
COc1cc(C(C)=O)ccc1OCC(=O)N(CCC1=CCCCC1)c1c(N)n(Cc2ccccc2)c(=O)[nH]c1=O	none (no result: TNF death inh, HSV replic up, zVAD death inh, Wee1 stabilizer)
COc1ccc(-c2nnn(CC(=O)N(CCCO)C(C(=O)NC3CCCC3)c3ccc(F)cc3)n2)cc1 (stereo not drawn)	none
COc1ccc(C2C3=C(CC(C)(C)CC3=O)Oc3ncn4nc(-c5ccccc5)nc4c32)cc1 (stereo not drawn)	V-ATPase pHluor 12 (no result: TNF death inh, HSV replic up, zVAD death inh, Wee1 stabilizer) | V-ATPase pH SP inactive
COc1ccc(CCNC(=O)COC(=O)COc2ccc(C#N)cc2)cc1	none
N#Cc1cccc(C(=O)OCC(=O)N2CCCc3ccccc32)c1	V-ATPase pHluor 9.2 (no result: TNF death inh, HSV replic up, zVAD death inh, Wee1 stabilizer) | V-ATPase pH SP inactive
CN(C)N1C(=O)CC(N2CCCC2)C1=O (stereo not drawn)	V-ATPase pHluor 11 | V-ATPase pH SP inactive
Cc1nnc(SCc2nc3ccccc3s2)n1-c1ccccc1	V-ATPase pHluor 8.3 | V-ATPase pH SP inactive
c1ccc(CCNC2=NCCS2)cc1	none (no result: TNF death inh, HSV replic up, zVAD death inh, Wee1 stabilizer)
CC(=O)N1CCN(S(=O)(=O)c2cccc(C(=O)NC3CC3)c2)CC1	none (no result: TNF death inh, HSV replic up, zVAD death inh, Wee1 stabilizer)
O=C(Cc1ccc(Cl)cc1)OCc1nnc(-c2ccccc2)o1	none
